Measured values from PubChem BioAssay (EPA / NIEHS).
Active and inactive are the calls of the source. How the source made its calls: active means hit-call score of the fitted dose curve at least 0.9, where 1 is the maximum; inactive means score below 0.9.

molecular target: Nuclear respiratory factor 1 (Homo sapiens) (UniProt Q16656); assay: ATG_NRF1_CIS: Attagene CIS-FACTORIAL HepG2 Assay for human Nuclear Respiratory Factor 1 (NRF1) Orphan Gene (AID 2282987); details: HepG2 NRF1 cis-element reporter, Attagene multiplex; actives raise or lower the signal
Sequence (Q16656 whole entry, looked up): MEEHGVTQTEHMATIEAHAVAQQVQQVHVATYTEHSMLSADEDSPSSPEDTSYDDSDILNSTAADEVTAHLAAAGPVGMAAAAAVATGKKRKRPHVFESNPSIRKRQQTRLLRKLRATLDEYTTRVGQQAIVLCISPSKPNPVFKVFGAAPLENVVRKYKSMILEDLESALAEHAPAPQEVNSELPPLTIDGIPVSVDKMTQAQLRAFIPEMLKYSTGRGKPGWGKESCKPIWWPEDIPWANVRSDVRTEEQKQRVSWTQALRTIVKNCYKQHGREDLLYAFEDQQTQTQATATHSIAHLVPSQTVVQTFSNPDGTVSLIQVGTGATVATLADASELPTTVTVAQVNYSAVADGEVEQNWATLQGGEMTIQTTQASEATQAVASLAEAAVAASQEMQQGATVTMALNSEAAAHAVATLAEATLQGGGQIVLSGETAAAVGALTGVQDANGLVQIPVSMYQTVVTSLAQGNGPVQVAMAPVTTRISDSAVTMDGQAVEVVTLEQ
Summary of the method: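 HepG2 cells transiently transfected with multiple cis-regulated reporter units, exposed 24 h. Reporter mRNAs measured by RT-PCR, fluorescent labelling, HpaI digestion and capillary electrophoresis; bidirectional fitting against DMSO.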

Row | SMILES | outcome
1 | O=C1C(Cl)=C(Cl)C(=O)C(Cl)=C1Cl | inactive
2 | N#CCCCCC#N | inactive
3 | CC1CCC(=O)O1 (stereo unspecified) | inactive
4 | COc1cc(OC)c(OC)cc1C=O | inactive
5 | CC(C)c1ccc(O)cc1 | inactive
6 | C[N+](C)(C)CC(=O)[O-] | inactive
7 | CC(C)(c1cc(Cl)c(O)c(Cl)c1)c1cc(Cl)c(O)c(Cl)c1 | inactive
8 | O=C(NCNC(=O)NC1C(=O)NC(=O)N1CO)NC1C(=O)NC(=O)N1CO (stereo unspecified) | inactive
9 | [N-]=[N+]=CC(=O)OC[C@H](N)C(=O)O | inactive
10 | COCC(=O)N(c1c(C)cccc1C)N1CCOC1=O | inactive
11 | CC(C)CCCCCCCOP(=O)(Oc1ccccc1)Oc1ccccc1 | inactive
12 | CCC1CCC(=O)O1 (stereo unspecified) | inactive
13 | C=COCCCl | inactive
14 | C=CCN(CC=C)C(=O)C(Cl)Cl | inactive
15 | CC[N+](=O)[O-] | inactive
16 | CC(Cc1ccc(C(C)(C)C)cc1)CN1C[C@@H](C)O[C@@H](C)C1 (stereo partly specified) | inactive
17 | [Cl-].[Cl-].[Cl-].[Yb+3] | inactive
18 | CCOC(=O)N(C)N=O | inactive
19 | O=CNC(N1CCN(C(NC=O)C(Cl)(Cl)Cl)CC1)C(Cl)(Cl)Cl (stereo unspecified) | inactive
20 | CCC[N+](=O)[O-] | inactive

Row | SMILES | outcome
21 | CC(C)(O)C#N | inactive
22 | CC(C)C#N | inactive
23 | S=c1[nH]c2ccccc2[nH]1 | inactive
24 | CCCCCc1cc(O)cc(O)c1 | inactive
25 | c1ccc(Nc2ccc3ccccc3c2)cc1 | inactive
26 | CSc1nc(N=[N+]=[N-])nc(NC(C)C)n1 | inactive
27 | CC=Cc1ccc2c(c1)OCO2 | inactive
28 | Cc1ccc(OP(=O)(Oc2ccc(C)cc2)Oc2ccc(C)cc2)cc1 (tested in a mixture with another compound) | inactive
29 | ClC1=C(Cl)[C@]2(Cl)[C@@H]3[C@@H](Cl)[C@H](Cl)C[C@@H]3[C@@]1(Cl)C2(Cl)Cl | inactive
30 | O=S(=O)(c1ccccc1)c1ccccc1 | inactive
31 | CCC(C)c1cc(C(C)(C)C)cc(-n2nc3ccccc3n2)c1O (stereo unspecified) | inactive
32 | CC1(C)C(=O)NC(=O)NC1=O | inactive
33 | CC(=O)/C=C/c1ccccc1 | inactive
34 | c1ccc(P(c2ccccc2)c2ccccc2)cc1 | inactive
35 | CCOC(=O)COc1ccc(Cl)cc1Cl | inactive
36 | CCN(CC)C(=S)S | inactive
37 | N#Cc1cccc(C#N)c1 | inactive
38 | N#CC(c1ccccc1)c1ccccc1 | inactive
39 | C[N+](C)=CCl | inactive

tested on: not listed separately; assay: ATG_NFI_CIS: Attagene CIS-FACTORIAL HepG2 Assay for human Nuclear Factor I (NFI) (AID 2282989); details: HepG2 cis-regulatory reporter, NFI response element transcription; actives raise or lower the signal
Summary of the method: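 HepG2 cells transiently transfected with cis-element-driven multiplexed reporter transcription units, dosed for 24 h. Reporter mRNA quantified by RT-PCR, fluorescent labelling, HpaI digestion and capillary electrophoresis; bidirectional fit versus DMSO baseline.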

Row | SMILES | outcome
40 | O=C1C(Cl)=C(Cl)C(=O)C(Cl)=C1Cl | inactive
41 | N#CCCCCC#N | inactive
42 | CC1CCC(=O)O1 (stereo unspecified) | inactive
43 | COc1cc(OC)c(OC)cc1C=O | inactive
44 | CC(C)c1ccc(O)cc1 | inactive
45 | C[N+](C)(C)CC(=O)[O-] | inactive
46 | CC(C)(c1cc(Cl)c(O)c(Cl)c1)c1cc(Cl)c(O)c(Cl)c1 | inactive
47 | O=C(NCNC(=O)NC1C(=O)NC(=O)N1CO)NC1C(=O)NC(=O)N1CO (stereo unspecified) | inactive
48 | [N-]=[N+]=CC(=O)OC[C@H](N)C(=O)O | inactive
49 | COCC(=O)N(c1c(C)cccc1C)N1CCOC1=O | inactive
50 | CC(C)CCCCCCCOP(=O)(Oc1ccccc1)Oc1ccccc1 | inactive
51 | CCC1CCC(=O)O1 (stereo unspecified) | inactive
52 | C=COCCCl | inactive
53 | C=CCN(CC=C)C(=O)C(Cl)Cl | inactive
54 | CC[N+](=O)[O-] | inactive
55 | CC(Cc1ccc(C(C)(C)C)cc1)CN1C[C@@H](C)O[C@@H](C)C1 (stereo partly specified) | inactive
56 | [Cl-].[Cl-].[Cl-].[Yb+3] | inactive
57 | CCOC(=O)N(C)N=O | inactive
58 | O=CNC(N1CCN(C(NC=O)C(Cl)(Cl)Cl)CC1)C(Cl)(Cl)Cl (stereo unspecified) | inactive
59 | CCC[N+](=O)[O-] | inactive

Row | SMILES | outcome
60 | CC(C)(O)C#N | inactive
61 | CC(C)C#N | inactive
62 | S=c1[nH]c2ccccc2[nH]1 | inactive
63 | CCCCCc1cc(O)cc(O)c1 | inactive
64 | c1ccc(Nc2ccc3ccccc3c2)cc1 | inactive
65 | CSc1nc(N=[N+]=[N-])nc(NC(C)C)n1 | inactive
66 | CC=Cc1ccc2c(c1)OCO2 | inactive
67 | Cc1ccc(OP(=O)(Oc2ccc(C)cc2)Oc2ccc(C)cc2)cc1 (tested in a mixture with another compound) | inactive
68 | ClC1=C(Cl)[C@]2(Cl)[C@@H]3[C@@H](Cl)[C@H](Cl)C[C@@H]3[C@@]1(Cl)C2(Cl)Cl | inactive
69 | O=S(=O)(c1ccccc1)c1ccccc1 | inactive
70 | CCC(C)c1cc(C(C)(C)C)cc(-n2nc3ccccc3n2)c1O (stereo unspecified) | inactive
71 | CC1(C)C(=O)NC(=O)NC1=O | inactive
72 | CC(=O)/C=C/c1ccccc1 | inactive
73 | c1ccc(P(c2ccccc2)c2ccccc2)cc1 | inactive
74 | CCOC(=O)COc1ccc(Cl)cc1Cl | inactive
75 | CCN(CC)C(=S)S | inactive
76 | N#Cc1cccc(C#N)c1 | inactive
77 | N#CC(c1ccccc1)c1ccccc1 | inactive
78 | C[N+](C)=CCl | inactive

molecular target: Myc proto-oncogene protein (Homo sapiens) (UniProt P01106); assay: ATG_Myc_CIS: Attagene CIS-FACTORIAL HepG2 Assay for human Myelocytomatosis (Myc) Proto-Oncogene Transcription Factor (AID 2282990); details: HepG2, Attagene cis-reporter transcription factor activity; actives raise or lower the signal
Sequence (P01106 whole entry, looked up, the tested form may be a part): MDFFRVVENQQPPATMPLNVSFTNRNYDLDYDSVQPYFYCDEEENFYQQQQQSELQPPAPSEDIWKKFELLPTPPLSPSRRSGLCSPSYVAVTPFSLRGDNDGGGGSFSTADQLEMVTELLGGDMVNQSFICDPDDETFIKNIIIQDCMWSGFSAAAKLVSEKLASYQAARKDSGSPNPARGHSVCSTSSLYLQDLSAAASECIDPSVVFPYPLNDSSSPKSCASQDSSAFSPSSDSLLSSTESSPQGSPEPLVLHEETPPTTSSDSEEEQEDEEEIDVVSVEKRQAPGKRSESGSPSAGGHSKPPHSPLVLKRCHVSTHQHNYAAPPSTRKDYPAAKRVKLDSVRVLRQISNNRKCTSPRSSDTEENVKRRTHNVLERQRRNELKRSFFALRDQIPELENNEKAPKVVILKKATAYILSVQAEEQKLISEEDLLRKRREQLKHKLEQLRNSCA
Summary of the method: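 Read-out: fluorescent reporter mRNA fragments resolved by capillary electrophoresis after RT-PCR. Human HepG2 liver cells carried transfected cis-element reporter units and were dosed for 24 h. Gain or loss of signal fitted relative to DMSO baseline.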

Row | SMILES | outcome
79 | O=C1C(Cl)=C(Cl)C(=O)C(Cl)=C1Cl | inactive
80 | N#CCCCCC#N | inactive
81 | CC1CCC(=O)O1 (stereo unspecified) | inactive
82 | CC(C)c1ccc(O)cc1 | inactive
83 | O=C(NCNC(=O)NC1C(=O)NC(=O)N1CO)NC1C(=O)NC(=O)N1CO (stereo unspecified) | inactive
84 | [N-]=[N+]=CC(=O)OC[C@H](N)C(=O)O | inactive
85 | COCC(=O)N(c1c(C)cccc1C)N1CCOC1=O | inactive
86 | CC(C)CCCCCCCOP(=O)(Oc1ccccc1)Oc1ccccc1 | inactive
87 | C=COCCCl | inactive
88 | C=CCN(CC=C)C(=O)C(Cl)Cl | inactive
89 | CC(Cc1ccc(C(C)(C)C)cc1)CN1C[C@@H](C)O[C@@H](C)C1 (stereo partly specified) | inactive
90 | [Cl-].[Cl-].[Cl-].[Yb+3] | inactive
91 | CCOC(=O)N(C)N=O | inactive
92 | CCC[N+](=O)[O-] | inactive
93 | CC(C)(O)C#N | inactive
94 | CC(C)C#N | inactive
95 | S=c1[nH]c2ccccc2[nH]1 | inactive
96 | CCCCCc1cc(O)cc(O)c1 | inactive
97 | c1ccc(Nc2ccc3ccccc3c2)cc1 | inactive
98 | CC=Cc1ccc2c(c1)OCO2 | inactive
99 | Cc1ccc(OP(=O)(Oc2ccc(C)cc2)Oc2ccc(C)cc2)cc1 (tested in a mixture with another compound) | inactive
100 | O=S(=O)(c1ccccc1)c1ccccc1 | inactive
101 | CC1(C)C(=O)NC(=O)NC1=O | inactive
102 | CC(=O)/C=C/c1ccccc1 | inactive
103 | c1ccc(P(c2ccccc2)c2ccccc2)cc1 | inactive
104 | CCOC(=O)COc1ccc(Cl)cc1Cl | inactive
105 | N#CC(c1ccccc1)c1ccccc1 | inactive
106 | C[N+](C)=CCl | inactive
